Test results taken from PubChem BioAssay AID588773 (The Scripps Research Institute Molecular Screening Center, 2011).
Values without a mark were called inactive.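 Rule for the calls: active = inhibition of plasma PAF acetylhydrolase at a set limit or more at 0.1 µM, with tenfold selectivity over all off-targets; inactive = inhibition below the limit or weaker selectivity.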

Experiment: pPAFAH inhibition and serine hydrolase selectivity, late-stage follow-up, selectivity assay for pPAFAH inhibitor project, biochemical, gel-based, FP-Rh fluorescence, mouse, HTS hit compounds (AID 588773)
Conditions: gel-based competitive ABPP, proteome, MW 30 kDa protein, at 10 µM, stronger effect = higher value

For `O=C(Oc1ccc([N+](=O)[O-])cc1)N1CCC(N2CCCCC2)CC1`, the inhibition was 27%.

`CN(C)C(=O)Oc1noc2cc(Cl)ccc12` showed an inhibition of 14%.
